Bioassay records (PubChem)
Many of the other results were omitted from the sample, so hits are more common in it than they were.
KDM4E inh: qHTS Assay for Inhibitors of Human Jumonji Domain Containing 2E (JMJD2E). Lysine-specific demethylase 4E (Homo sapiens), B2RXH2. JMJD2E catalytic domain, FDH-coupled NADH fluorescence (FDH is formaldehyde dehydrogenase). Potency, µM (titrated, usually from 57.1 µM), most hits filed as inhibitors. 230,000 tested, 1.6% active. AID 2147, 2009; active = well fitted inhibition curve with a large enough effect, not every such curve was filed as active; inconclusive = small, poorly fitted or top-dose-only effect, or another doubt; inactive = no such curve, though single readings can be large or run the other way; note: nearly all actives have a fitted effect of over 50% in size
L3MBTL1 inh: qHTS Assay for the Inhibitors of L3MBTL1 | Potency, µM (doses to about 57.1 µM), hits mostly inhibitors | AID 485360, 2010 | 230,000 tested, 0.66% active | AlphaScreen L3MBTL1–H3K9me1 peptide binding; note: nearly all actives have a fitted effect of over 60% in size
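Displacement of a biotinylated histone H3(1-15) peptide monomethylated at Lys9 (75 nM) from L3MBTL1 (50 nM) was measured by AlphaScreen after a 30 min room-temperature compound incubation; cefsulodin titration served as intraplate control.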
APEX1 inh: qHTS Assay for Inhibitors of the Human Apurinic/apyrimidinic Endonuclease 1 (APE1); Potency, µM (titrated, usually from 65.8 µM), actives largely listed as inhibitors; DNA repair nuclease/redox regulator APEX1 (Homo sapiens), P27695; 350,000 tested, 0.35% active; recombinant APE1, TAMRA/BHQ-2 abasic DNA cleavage fluorescence; note: nearly all actives have a fitted effect of over 55% in size
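Incision of a quenched TAMRA/BHQ-2 THF abasic-site duplex (50 nM) by 0.75 nM APE1, after 15 min compound preincubation, measured as fluorescence increase over three 60 s reads. Values normalized to buffer, DMSO and NSC13755 control wells.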
BLM inh: qHTS Assay for Inhibitors of Bloom's syndrome helicase (BLM); RecQ-like DNA helicase BLM (Homo sapiens), P54132; recombinant BLM DNA unwinding, fluorescence dequenching; Potency, µM (series often up to 56.1 µM), most hits filed as inhibitors; 350,000 tested, 0.2% active; note: nearly all actives have a fitted effect of over 35% in size
RECQ1 helicase: qHTS Assay for Inhibitors of RecQ-Like Dna Helicase 1 (RECQ1); RECQ1 DNA unwinding, red fluorescence kinetic read; ATP-dependent DNA helicase Q1 (Homo sapiens), P46063; Potency, µM (doses to about 57.3 µM), actives largely listed as inhibitors; 240,000 tested, 0.54% active; note: nearly all actives have a fitted effect of over 30% in size
Target sequence (P46063 whole entry, looked up): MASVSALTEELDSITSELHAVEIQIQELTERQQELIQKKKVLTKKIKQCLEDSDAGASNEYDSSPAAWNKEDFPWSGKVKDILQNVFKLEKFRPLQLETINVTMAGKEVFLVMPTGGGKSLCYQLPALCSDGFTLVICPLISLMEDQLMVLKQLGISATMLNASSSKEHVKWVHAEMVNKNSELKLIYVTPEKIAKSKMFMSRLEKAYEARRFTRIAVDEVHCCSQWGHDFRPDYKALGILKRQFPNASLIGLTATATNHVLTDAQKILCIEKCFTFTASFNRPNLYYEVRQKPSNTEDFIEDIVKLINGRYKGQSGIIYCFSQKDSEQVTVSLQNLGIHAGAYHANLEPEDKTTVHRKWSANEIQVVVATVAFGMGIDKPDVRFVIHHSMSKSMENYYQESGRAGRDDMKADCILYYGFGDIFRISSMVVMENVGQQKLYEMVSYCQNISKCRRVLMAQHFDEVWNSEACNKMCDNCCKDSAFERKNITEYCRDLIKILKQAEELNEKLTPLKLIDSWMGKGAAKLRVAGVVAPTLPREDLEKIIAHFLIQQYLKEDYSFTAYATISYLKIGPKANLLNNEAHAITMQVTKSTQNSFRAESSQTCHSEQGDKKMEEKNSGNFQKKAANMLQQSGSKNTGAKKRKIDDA
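RECQ1T1 50 nM; forked duplex (20 bp + 30-nt ss tails) 200 nM, ATP 2 mM final; pH 8.0, 2 mM MgCl2, 2.5 ug/ml poly(dI-dC); 15 min compound preincubation; discontinuous kinetic read over 2 h at RT.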
RGS12 GoLoco inh: qHTS Assay for Inhibitors of RGS12 GoLoco Motif Activity (Red Fluorophore) | Gai1:RGS12 GoLoco peptide FP, rhodamine, 10 min | Potency, µM (titrated, usually from 61.6 µM), actives largely listed as inhibitors | 230,000 tested, 0.44% active | AID 880, 2007; active = well fitted inhibition curve with a large enough effect, not every such curve was filed as active; inactive = no such curve, though single readings can be large or run the other way; note: nearly all actives have a fitted effect of over 30% in size
Of the large screens only hits and unclear results are named; the others gave an inactive call; ! = not active in a repeat. Unless noted, calls come from the whole dose curve; as a rule, active = well fitted curve in the direction sought with a large enough effect; inconclusive = small, poorly fitted or top-dose-only effect, or another doubt; inactive = no such curve, though single readings can be large; an effect the other way counts as inactive or inconclusive.

CCC1(CCCC(=O)c2ccc(F)cc2)C(=O)NC(=S)NC1=O	RGS12 GoLoco inh 2µM
O=C(O)/C=C\c1ccc[c]([Sb])c1	none (no result: KDM4E inh, L3MBTL1 inh, APEX1 inh, BLM inh, RECQ1 helicase)
c1cncc(CNC2CCCC2)c1	KDM4E inh 22.4µM
CC(C)[C@]1(O)[C@@H](OC(=O)c2ccc[nH]2)[C@]2(O)[C@@]3(C)C[C@@]4(O)O[C@@]5([C@H](O)[C@@H](C)CC[C@]35O)[C@]2(O)[C@]41C	none (no result: KDM4E inh, L3MBTL1 inh, APEX1 inh, BLM inh, RECQ1 helicase)
CCOc1ccc(N2C(=O)NC(=O)/C(=C/c3cnc(SC)nc3)C2=O)cc1	KDM4E inh 35.5µM (no result: L3MBTL1 inh)
CCCN(CCC)CCc1ccc(O)c(O)c1	KDM4E inh 20µM (no result: L3MBTL1 inh, BLM inh)
O=C(NC1(C(F)(F)F)Oc2ccccc2O1)N1CCC2(CC1)OCCO2	KDM4E inh 14.1µM, L3MBTL1 inh inconclusive, APEX1 inh inconclusive
COc1cc2c(c(OC)c1OC)-c1ccc(O)c(=O)cc1[C@@H](NC(C)=O)CC2	KDM4E inh 11.2µM
CC[C@H]1[C@@H]2C[C@H]3[C@@H]4N(C)c5ccccc5[C@]45C[C@@H](C2[C@H]5O)N3[C@@H]1O (some centres undefined)	none (no result: KDM4E inh, L3MBTL1 inh, BLM inh, RECQ1 helicase, RGS12 GoLoco inh)
CCCCn1c(NC(=O)c2ccc(Br)o2)c(C(=O)OCC)c2nc3ccccc3nc21	KDM4E inh inconclusive, BLM inh 22.4µM
O[C@H](CN1CC1)[C@@H](O)CN1CC1	none (no result: KDM4E inh, L3MBTL1 inh, APEX1 inh, BLM inh, RECQ1 helicase)
CN(C)C1C(=O)C(C(N)=O)=C(O)[C@@]2(O)C(=O)C3=C(O)c4c(O)cccc4[C@@](C)(O)C3[C@H](O)C12 (some centres undefined)	KDM4E inh 2µM (no result: L3MBTL1 inh)
N#CC(C#N)=NNc1ccc(OC(F)(F)F)cc1	APEX1 inh inconclusive, BLM inh inconclusive (no result: L3MBTL1 inh)
CC(=O)Oc1c(C)cccc1C(=O)O	KDM4E inh inconclusive (no result: L3MBTL1 inh)
Clc1ccccc1CNc1nc2ccccc2n2cnnc12	KDM4E inh inconclusive
CCCCN1C(=O)/C(=C/c2ccc(N(C)C)cc2)C(=O)N(Cc2ccco2)C1=O	L3MBTL1 inh inconclusive, APEX1 inh inconclusive, BLM inh inconclusive, RECQ1 helicase 28.2µM
Cc1ccc(N2C(=O)NC(=O)/C(=C/c3ccoc3)C2=O)cc1	KDM4E inh inconclusive, APEX1 inh 1.58µM, BLM inh 15.8µM, RECQ1 helicase 12.6µM (no result: L3MBTL1 inh)
CCC(C)(C)c1ccc(O)cc1	APEX1 inh inconclusive, RGS12 GoLoco inh 8.91µM! (no result: KDM4E inh)
CC1(C)C2(Cl)C(Cl)C(Cl)C(Cl)(C(Cl)Cl)C1(Cl)C2Cl (centres undefined)	APEX1 inh inconclusive (no result: L3MBTL1 inh)
C/C=C1/C[N@@+]2(C)CC[C@]34C(=C(C=O)[C@H]1C[C@H]32)Nc1ccccc14	RGS12 GoLoco inh 6.31µM (no result: KDM4E inh, L3MBTL1 inh, BLM inh)
O=C1C(I)=CC(=C(c2cc(I)c(O)c(I)c2)c2ccccc2C(=O)O)C=C1I	APEX1 inh inconclusive, BLM inh 15.8µM (no result: KDM4E inh, L3MBTL1 inh, RECQ1 helicase, RGS12 GoLoco inh)
CN(C)[C@@H]1C(=O)C(C(N)=O)=C(O)[C@@]2(O)C(=O)C3=C(O)c4c(O)cccc4[C@@](C)(O)C3[C@H](O)C12 (some centres undefined)	L3MBTL1 inh 3.16µM (no result: KDM4E inh, BLM inh, RECQ1 helicase, RGS12 GoLoco inh)
c1cncc(CNC2=NCCCCC2)c1	none
O=C(O)C(Br)Br	RECQ1 helicase 35.5µM (no result: KDM4E inh, L3MBTL1 inh, BLM inh)
Fc1ccc(C(OCCN2CCN(C/C=C/c3ccccc3)CC2)c2ccc(F)cc2)cc1	none (no result: KDM4E inh, L3MBTL1 inh, BLM inh)
CC(=O)N1CCCSC1=Nc1ccccc1	none
CNCCc1c[nH]c2ccccc12	KDM4E inh inconclusive
C/C=C1/C[N+]2(C)CCC34C(=C(C=O)[C@H]1C[C@@H]32)Nc1ccccc14 (some centres undefined)	none (no result: KDM4E inh, BLM inh, RECQ1 helicase, RGS12 GoLoco inh)
CCOC(=O)[C@@H]1[C@@H]2c3ccccc3-c3ccccc3[C@H]2C[C@H]1O	none (no result: KDM4E inh, L3MBTL1 inh, APEX1 inh, BLM inh, RECQ1 helicase)
CNc1ccc(C(=O)CC(O)CCC(C)C2OC(=O)CC(O)CC(=O)CC(O)CC(O)CC(O)CC(O)CC3(O)CC(O)C(C(=O)OC)C(CC(O[C@@H]4O[C@H](C)[C@@H](O)[C@H](N)[C@@H]4O)/C=C/C=C/C=C/C=C/C=C/C=C/C=C/C2C)O3)cc1 (some centres undefined)	none (no result: KDM4E inh, L3MBTL1 inh, BLM inh, RECQ1 helicase, RGS12 GoLoco inh)
Cc1ccccc1-n1c(O)c(/C=C/C=Nc2ccccc2)c(=O)[nH]c1=O	RECQ1 helicase 25.1µM
Cc1ccc(N2C(=O)NC(=O)/C(=C/c3cnn(-c4ccc(C)cc4)c3)C2=O)cc1	none
